Experimental data: PubChem BioAssay AID652054 (National Center for Advancing Translational Sciences (NCATS), 2013)
Where “and” joins values, the source holds several entries; their conditions need not be identical. Equal entries are not always repeated. Among all 360,000 compounds or so, about 9,100 (2.5%) were called active. Inconclusive results (about 4%) are left out. Cut-off read from the data, not from the text of the source: active = max response below about -50%; inconclusive = no clear call, values can overlap the other calls; inactive = above that. The sample as a whole holds a higher share of actives than the screen did.

target: D(3) dopamine receptor (Homo sapiens) (UniProt P35462); experiment: qHTS of D3 Dopamine Receptor Antagonist: qHTS; conditions: D3R cells, DiscoveRx beta-arrestin luminescence, antagonist mode; active compounds read low
Sequence (P35462 whole entry, looked up): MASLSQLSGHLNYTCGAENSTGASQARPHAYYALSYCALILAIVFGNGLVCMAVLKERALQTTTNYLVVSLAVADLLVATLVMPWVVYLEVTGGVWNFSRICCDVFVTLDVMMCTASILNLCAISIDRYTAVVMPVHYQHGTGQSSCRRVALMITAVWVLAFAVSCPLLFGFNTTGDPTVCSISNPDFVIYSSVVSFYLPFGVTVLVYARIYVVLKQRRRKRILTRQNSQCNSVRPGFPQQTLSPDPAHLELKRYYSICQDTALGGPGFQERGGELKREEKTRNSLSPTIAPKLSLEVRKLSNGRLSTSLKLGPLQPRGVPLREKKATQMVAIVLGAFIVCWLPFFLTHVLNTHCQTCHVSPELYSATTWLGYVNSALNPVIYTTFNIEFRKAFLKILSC
Summary of the method: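 Cells expressing the human receptor were seeded at 1500 cells/well, incubated overnight at 37 degrees C in 5% CO2, then exposed to library compounds with dopamine controls for 90 minutes at 37 degrees C before luminescent detection.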
% is set by controls: 0 for no effect and ±100 for the full control effect.

Max response, negative = inhibition, active:
CCOc1ccccc1NC(=O)c1cc(S(=O)(=O)N2CCC3(CC2)OCCO3)ccc1F -83.8%, CN1/C(=C\C=C2\N=C(c3ccc(F)cc3)OC2=O)C(C)(C)c2ccccc21 -63.7%, O=C(CCn1c(=O)[nH]c2ccccc2c1=O)NCCCN1CCN(c2cccc(Cl)c2)CC1 -71.4%, Cc1ccc(-c2nc(CSCC(=O)NC3CCN(Cc4ccccc4)CC3)c(C)o2)cc1 -76.3%, O=C(/C=C/Sc1ncn[nH]1)c1ccc(Cl)cc1 -50.9%, O=[N+]([O-])c1c(NCCO)cc(Sc2nc3ccccc3s2)c2nonc12 -81.4%, C/C(=N\NC(=O)c1ccc(C)cc1)C1C(=O)c2ccccc2C1=O -89.4%, CC1CC2=C(CC1/C=N/NC(N)=S)C(C)(C)CCC2 (stereo unspecified) -76.3%, CCOC(=O)c1cc2cc(OC)ccc2n1C1CCN(C)CC1 -92.9%, CCOC(=O)N1CCN(Cc2nc(Cc3cccc(C(F)(F)F)c3)no2)CC1 -50.2%, CCCNC(=O)C1(C)CCN(Cc2csc(-c3ccc(Cl)cc3)n2)C1 (stereo unspecified) -103%, CCc1nn(CCCN2CCN(c3cccc(Cl)c3)CC2)c(=O)n1CCOc1ccccc1 -77.2% and -89.6%, O=C(Nc1ccccc1Cl)/C(Cl)=C(\Cl)S(=O)c1ccccc1 (stereo unspecified) -94.9%, O=C(NCc1nnc(SCC(=O)N2CCC(Cc3ccccc3)CC2)o1)c1ccco1 -56.2%, COc1ccccc1N1CCN(Cc2ccc(OC)c3ccccc23)CC1 -67.7%, O=C1NN(c2ccccc2)C(=O)/C1=C/c1ccc(-c2cccc(C(=O)O)c2)o1 -54.9%

Max response, negative = inhibition, inactive:
Cc1ccc(-c2nc(CS(=O)(=O)CC(=O)NCc3ccc4c(c3)OCO4)c(C)o2)cc1 -2.53%, O=C(c1cc2ccccc2o1)N1CCN(S(=O)(=O)c2ccc(Cl)s2)CC1 -0.155%, Cc1cc(-n2nc(C)cc2C)n2ncc(-c3ccccc3)c2n1 17.7%, CC(Oc1ccccc1[N+](=O)[O-])C(=O)N/N=C/c1ccoc1 (stereo unspecified) -27.6%, COC(=O)[C@@]1(Sc2ccc(C)cc2)CC(=O)N(c2cccc(SC)c2)[C@@H]1c1ccccc1 3.45%, O=C(CSc1nc2[nH]ncc2c(=O)[nH]1)Nc1ccc(F)cc1 2.63%, COc1ccc(S(=O)(=O)N2CCCC2)c(C)c1C -3.98%, COc1ccc(NC(=O)C(c2ccncc2)n2c(=O)c(-c3cc4ccccc4[nH]3)nc3ccccc32)cc1 (stereo unspecified) 12.2%, CCS(=O)(=O)c1ccc(O)c(NC(=O)COc2ccc(Cl)cc2)c1 0.528%, COc1ccc(C(=O)OCC(=O)NCC2CCCCC2)cc1S(=O)(=O)N1CCCc2ccccc21 8.09%, CCOC(=O)C1CCCN(C(=O)c2cc(-c3cccs3)oc2C)CC1 (stereo unspecified) 11%, C#Cc1ccc(NC(=O)C2(C)CCN2C(=O)Cc2ccc(-c3ccccc3)cc2)cc1 (stereo unspecified) 4.18%, CC(=O)Nc1ccc(C=CC(=O)c2ccc([N+](=O)[O-])cc2)cc1 1.23%, O=C(Nc1ccccc1)N1CCC(C(=O)N2CCN(Cc3ccccc3)CC2)CC1 0%, O=C(Nc1ccc(F)cc1)Nc1nnc([C@H]2C[C@H](O)[C@@H](CO)O2)s1 16.1%, CC(=O)N1CCN(CC(C)(C)NS(=O)(=O)c2ccc(C)cc2)CC1 0.902%, OCCC1CN(Cc2ccc(Oc3ncccn3)cc2)CCN1CCc1ccccc1 (stereo unspecified) -10.3%, CCCc1c(-c2ccccc2F)ncn1Cc1ccccc1OC 2.92%, CSc1ncnc2c1ncn2CCCNCc1ccco1 0.282%, CC1(C(=O)NS(=O)(=O)c2cccc(F)c2)CCN1C(=O)c1cccc2ccccc12 (stereo unspecified) -11.4%, COc1ccc(OC)c(NC(=O)CC(Cc2ccccc2OC)C(=O)O)c1 (stereo unspecified) 2.31%, O=C(OCc1cn([C@@H]2C[C@H](c3ccc(Cl)cc3)N(Cc3cccs3)C[C@H]2O)nn1)c1ccccc1 -15%, COc1ccc(C(C)(NC(C)=O)c2nc(-c3ccc(S(C)(=O)=O)cc3)cs2)cc1 (stereo unspecified) 0.123%, c1ccc(Cc2c(-c3ccco3)nc3c4ccccc4ccn23)cc1 21.1%, Cn1cnc(S(=O)(=O)N2C[C@@H](O)COC[C@@H]3O[C@H](CC(=O)NC4CCC4)CC[C@H]32)c1 17.2%, COc1ccccc1OCCCCCCN1CCN(C)CC1 0.923%, CN(C)Cc1ccccc1C1(O)c2ccccc2CSc2ccccc21 (stereo unspecified) -12.3%, COc1ccc(Nc2ccc3ccccc3c2)cc1 -3.21%, CC1CCCCC1NC(=O)/C(C#N)=C/C=C/c1ccccc1[N+](=O)[O-] (stereo unspecified) -12.8%, CCNC(=O)C1CCCN(C(=O)c2cc(F)ccc2C)CC1 (stereo unspecified) 15.3%, COC(=O)[C@@]12C[C@@H](CC(=O)NCCCCc3ccccc3)C(=O)N(CCc3ccc(OC)c(OC)c3)C1=CCC(C)(C)C2 -7.78%, CC(C)[C@H](NC(=O)OCc1ccccc1)C(=O)OCc1ccccc1 -14.6%, CCOC(=O)CNC(=O)CSc1nnc(-c2cccc(OC)c2)n1CC 0%, COC(=O)c1cccc(NC(=O)CN2CCC(NC(=O)c3cc(OC)c(OC)c(OC)c3)CC2)c1 24%, COc1ccc(-n2c(-c3ccc(Cl)cc3)n[nH]c2=S)c(OC)c1 15.8%, CC(=O)C[C@@H]1OC[C@H](CO)N1S(=O)(=O)c1ccc(C)cc1 6.66%, COC(=O)C[C@@H]1C=C[C@@H](NC(=O)c2cccnc2)[C@@H](CO)O1 -2.19%, O=C(c1ccco1)N1CCN(CCOc2ccccc2)CC1 -16.8%, CCOc1ccc(CN2CCN(Cc3ccc4cc(F)ccc4n3)CC2CCO)cc1 (stereo unspecified) -27.2%, CCCCN(C=O)c1c(CC)nc2c(OCc3ccccc3C(=O)OC)cccn12 -3.94%, COc1ccccc1C(=O)NC(CCSC)C(=O)N1CCN(C/C=C/c2ccccc2)CC1 (stereo unspecified) -14%, CCCNC(=O)C1(C)CCCN(C(=O)c2cccc(OC(C)=O)c2C)C1 (stereo unspecified) 9.36%, COc1ccc(-c2csc(C(O)c3cccc(Cl)c3)n2)cn1 (stereo unspecified) -24%, COCCNC(=O)C1(C)CCCN(Cc2cccc(F)c2)C1 (stereo unspecified) -6.58%, O=C(NN=Cc1ccccc1)c1ccccc1 -25.4%, Cc1ccc(C)c(N2CCN(S(=O)(=O)c3ccc4c(c3)oc(=O)n4C)CC2)c1 19.9%, O=C1[C@H]2[C@@H](c3ccc(F)cc3)N3C(=O)N(c4ccc(C(F)(F)F)cc4)C(=O)[C@@]3(Cc3ccccc3)[C@H]2C(=O)N1C1CCCCC1 -13.4%, COc1ccc(C(c2nnnn2C2CCCCC2)N2CCN(c3ccccc3F)CC2)cc1 (stereo unspecified) -13.2%, CCn1c(SCC(=O)N2CCCC2=O)nc2ccccc21 7.76%, Cc1ccc2c(c1)C1CN(C)CCC1N2C(=S)Nc1ccc(OC(F)F)cc1 (stereo unspecified) -6.37%, C[C@@H]1CN([C@@H](C)CO)C(=O)CCCn2nncc2CO[C@H]1CN(C)Cc1ccc(C(F)(F)F)cc1 20.1%, O=C(CN1CCOc2ccccc21)N1CCC(Cc2ccccc2)CC1 0%, CCCCN(C=O)c1c(CC)nc2c(OCCC3CCCCC3)cccn12 -10.7%, O=CNc1cc(-c2ccc(C(=O)N3CCOCC3)cc2)cn2c(-c3ccc(F)cc3)cnc12 -24.2%, Cc1c(C(=O)Nc2ccccc2Cl)oc2ccc(S(=O)(=O)N3CCC4(CC3)OCCO4)cc12 22.3%, CC(C)C[C@@H]1COc2cc(N3CCC[C@@H]3CO)ccc2S(=O)(=O)N1 18.9%, CC(C)(C)N1C(=O)[C@H]2[C@@H](c3ccc(Br)cc3)N3C(=O)N(c4cccc(Cl)c4)C(=O)[C@@]3(C)[C@H]2C1=O -1.37%, Cc1c(-c2ccccc2)n[nH]c1C(=O)N=Nc1c(O)[nH]c2ccccc12 32.7%, CCCCC(=O)N(C)c1c(CC)nc2c(OCc3ccc(S(C)(=O)=O)cc3)cccn12 0%, COc1ccc(CN2CCN(Cc3ccc(OC)c(OC)c3OC)CC2)cc1 -14%, CC(=O)Oc1ccc(Cn2c(C)c(C(=O)NCc3ccc(C#N)cc3)sc2=O)cc1 -1.7%, CCNC(=O)C1(C)CCCN1C(=O)c1ccc(N(C)C)cc1 (stereo unspecified) 6.44%, CCOc1ccc(C(=O)NC2CCN(S(=O)(=O)CC)CC2)cc1 8.12%, O=C(/C=C/[C@H]1O[C@@H](n2cnc3c(NC(=O)c4ccccc4)ncnc32)[C@H](O)[C@@H]1O)NCc1ccccc1 0%, CCCOc1ccc(F)cc1-c1cc(C(=O)NCc2ccc(F)cc2)[nH]n1 -2.32%, CC1(C(=O)NCCc2c[nH]c3ccccc23)C=CC2(CCCCC2)N1C(=O)c1ccccc1 (stereo unspecified) 45.7%, O=C(NC1CCCCC1)C(c1cc2ccccc2o1)n1c(=O)c(-c2ccco2)nc2ccccc21 (stereo unspecified) -5.65%, O=C(C1CC(=O)N(C2CCCC2)C1)N1CCN(c2cccc(C(F)(F)F)c2)CC1 (stereo unspecified) -17.8%, CN1CCn2cnc(C(=O)NCC(=O)OC(C)(C)C)c2C1=O -5.8%, Cc1nonc1C(=O)N/N=C/c1ccc(O)cc1 20.2%
